MITF primary = human MITF inhibition, primary screen; O75030; AlphaScreen MITF homodimerization, bead proximity signal; inhibition, % at 2.6 µM; 650,000 compounds, 0.91% hits; AID 1259374; in the data active = inhibition above about 50%
Target sequence (O75030 whole entry, looked up): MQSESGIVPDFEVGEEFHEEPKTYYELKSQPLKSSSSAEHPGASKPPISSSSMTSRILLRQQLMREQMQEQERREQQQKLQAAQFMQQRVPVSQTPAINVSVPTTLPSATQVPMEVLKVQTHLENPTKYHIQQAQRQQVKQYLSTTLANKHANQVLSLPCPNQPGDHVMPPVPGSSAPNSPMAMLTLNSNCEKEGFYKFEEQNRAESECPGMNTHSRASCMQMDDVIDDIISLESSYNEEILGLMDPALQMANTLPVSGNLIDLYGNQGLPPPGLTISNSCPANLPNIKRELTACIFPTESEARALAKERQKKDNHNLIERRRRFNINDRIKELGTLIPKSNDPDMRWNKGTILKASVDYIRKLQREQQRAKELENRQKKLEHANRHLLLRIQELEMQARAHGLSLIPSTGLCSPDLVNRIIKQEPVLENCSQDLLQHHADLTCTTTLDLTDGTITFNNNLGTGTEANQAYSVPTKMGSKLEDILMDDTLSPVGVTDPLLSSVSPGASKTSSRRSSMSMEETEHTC
GPR151 ag = activators of human GPR151; Q8TDV0; PathHunter beta-arrestin GPR151 cells, luminescence; activation, % at 11.2 µM; 650,000 compounds, 1% hits; AID 1508602; in the data active = activation above about 4.9%
FBW7 activator = human FBW7 E3 ligase activation, primary screen | Q969H0 | AlphaScreen FBW7–phospho-cyclin E peptide binding, activator screen | normalized activity (activation), % at 26.1 µM | 650,000 compounds, 0.13% hits; in the data active = normalized activity above about 1.9%;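 also: purified mutant Fbw7 with reduced substrate affinity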
TEAD-YAP block = TEAD-YAP interaction inhibition; AID 1259422; 640,000 compounds, 1.4% hits; HEK-TIYL cells, TEAD-Gal4/YAP UAS-luciferase luminescence; inhibition, % at 9.12 µM; in the data active = inhibition above about 32%
Of the large screens only hits and unclear results are named; the others gave an inactive call. A selection: hits, their analogues and other compounds. The true share with any hit is near 3.4%.

Nc1ccc(-c2nc3cc(Cc4ccc5oc(-c6ccc(N)cc6)nc5c4)ccc3o2)cc1	none
COc1ccc(N(C)S(=O)(=O)c2cc(Br)cc3c2N(C(C)=O)CC3)c(OC)c1	TEAD-YAP block 56
O=C1OC2(CCCCC2)OC(=O)C1=Cc1ccc(Br)o1	MITF primary 74
COc1ccc(/C=C/c2ccc(N)cc2)cc1	TEAD-YAP block 41
c1ccc2[nH]c(CNc3nc(Nc4cnccn4)nc4c3ncn4-c3ccsc3)nc2c1	TEAD-YAP block 70.6
CCCNc1nc(Nc2ccccc2)nc2c1ncn2-c1ccsc1	TEAD-YAP block 55
Cc1cc(C)c2nc(SCC(=O)Nc3sccc3C(N)=O)cc(C)c2c1	TEAD-YAP block 45
O=C1C(=O)N(CCN2CCOCC2)C(c2cccs2)/C1=C(/O)c1ccc(F)cc1 (stereo not given)	none
CCOc1ccc(-c2cn[nH]c2N)cc1	TEAD-YAP block 47.8
NC(=O)C1CCN(C(=O)/C(=C\c2ccccc2)NC(=O)c2ccccc2)CC1	none
CCOc1ccc(NC(=O)CSc2nc3cc(C(=O)OC)ccc3c(=O)n2Cc2ccc3c(c2)OCO3)cc1	none
Cc1cc(C(F)(F)F)c(C#N)c(SCC(=O)Nc2ccc(F)cc2)n1	none
O=C(Nc1ccc2c(c1)N(C(=O)c1ccco1)CC2)c1cccs1	none
O=C(c1cc(CCc2ccccc2)no1)N1CCN(C2CCCC2)C(=O)C1	none
COc1cccc(O)c1CN1CCN(CCC(C)C)C(CCO)C1 (stereo not given)	none
Cc1ccc(C(=O)/C=C/Nc2cccc(Cl)c2C)o1	none
CC(C)=N/N=C1/NC(=O)C(CC(=O)Nc2ccc(C)cc2C)S1 (stereo not given)	none
CCCCC(=O)NC(c1ccccc1)c1ccc2cccnc2c1O (stereo not given)	none
Cc1cccc(/C=N/Nc2nncc3ccccc23)c1	TEAD-YAP block 67.2
COc1ccc(N2Cc3ccc(C(=O)NN)cc3C2)cc1	none
COC(=O)c1c(OCc2ccccc2)cc(=O)n2c1CCN(C1CCOCC1)CC2	none
CCCCN1/C(=C/c2cccc[n+]2C)Sc2cc(NC(C)=O)ccc21	none
O=C(C1CC12CCN(Cc1ccc(CO)o1)CC2)N1CCN(Cc2ccccc2)CC1 (stereo not given)	none
COc1cc2c(cc1OC)CN(S(=O)(=O)CCNC(=O)c1ccc(F)cc1)CC2	none
COc1ccc(C(=O)c2ccc(Br)c([N+](=O)[O-])c2)cc1C	TEAD-YAP block 65
CC(=O)N1CCN(Cc2ccc3c(c2)CN(C(=O)Cc2ccccc2Cl)CCO3)CC1	none
NC(=O)c1cccc2c1NC(c1cccc([N+](=O)[O-])c1)C1CC=CC21 (stereo not given)	none
CCOCCOC(=O)c1[nH]c2c(c1C)C(=O)CC(c1ccccc1)C2 (stereo not given)	TEAD-YAP block 49
CNC(=O)CSc1nnc(-c2ccccc2)n1CCCOC	none
CCOC(=O)c1c(NC(=O)Cc2ccc(OCC)c(OCC)c2)sc2c1CCCCC2	none
CC1CN(C(=O)Cc2ccc(Br)cc2)CC(C)O1 (stereo not given)	none
COc1cccc(N2C(=O)CN(C(=O)C3CC=CCC3)CC2C)c1 (stereo not given)	none
COc1ccc(-c2cnn3c(N4CCC[C@H]4CO)ccnc23)cc1OC	none
COc1cc(C2C(C#N)=C(N)N(N(C)C)C3=C2C(=O)CC(c2ccccc2)C3)cc(OC)c1OC (stereo not given)	TEAD-YAP block 57
O=C(/C=C/Nc1ccc(Br)cc1Cl)c1ccco1	TEAD-YAP block 94
O=C(CN1Cc2ccccc2OC(c2ccccc2F)C1)NCCc1ccco1 (stereo not given)	none
CCc1ccc(N(CC(=O)NC(C)CC)S(C)(=O)=O)cc1 (stereo not given)	FBW7 activator 1.9
NC(=O)c1ccc(C(N)=O)c(-c2ccccc2)c1	none
COc1cccc(NC(=O)c2oc3ccc4c(c3c2C)C(=O)CC(C)(C)O4)c1	TEAD-YAP block 92
CCN=C(NCC)SC1CC(=O)N(c2cc(Cl)cc(Cl)c2)C1=O (stereo not given)	none
O=c1oc2ccccc2cc1-c1cn(-c2ccc(F)cc2)c(=S)[nH]1	TEAD-YAP block 72
O=C(CN1C(=O)[C@@H]2CCCN2C(=O)c2ccccc21)N1CCCCCC1	none
CC1=C(C(=O)Nc2ccccc2)C(c2cccs2)C(C(=O)Nc2ccccc2)=C(C)N1	none
C=CCn1c(SCC(=O)Nc2ccccc2C)nc2sc(C)cc2c1=O	none
CN1CCN(C(CNS(=O)(=O)c2cccc(F)c2)c2ccc3c(c2)CCN3C)CC1 (stereo not given)	MITF primary 59
CCCCCCN1C(=O)C(=O)C2=C(C)OC3(O)c4ccccc4C(O)(O)C213 (stereo not given)	none
COC(=O)COc1ccc(/C=C2\Oc3cc(OC)ccc3C2=O)cc1OC	none
Cc1nc2sccn2c1CN1CCCC(N(C)CCc2ccccc2)C1 (stereo not given)	TEAD-YAP block 43
CCOC(=O)c1nc(Nc2ccc(OCC)cc2)c2ccccc2n1	none
Cn1c(=O)cc(OCCCC(=O)Nc2ccc(Cl)cn2)c2ccccc21	TEAD-YAP block 42.7
COc1cccc(NC(=O)c2ccc(NC(=O)C(C)(C)C)cc2)c1	none
COc1ccc(NC(=O)c2cc(S(=O)(=O)N3CCN(c4ccccn4)CC3)ccc2F)cc1	FBW7 activator 1.9
COc1ccc(-c2nc(-c3ccccn3)no2)cc1	TEAD-YAP block 97
C=CCOC(=O)C1=C(C)NC(=O)NC1c1cc(OC)c(OC)c(OC)c1 (stereo not given)	none
CCN(CC)C(=O)C1CCCN(c2nc(Nc3ccc(Oc4ccccc4)cc3)c3ncn(C4CCCCC4)c3n2)C1 (stereo not given)	FBW7 activator 5.4
Cc1cc(C)cc(OC(C)C(=O)Nc2ccccc2)c1 (stereo not given)	none
CCOc1ccc(/C=C2\SC(N3CCOCC3)=NC2=O)cc1	FBW7 activator 2.3
CC(=O)c1c(C)oc2ccc(NS(=O)(=O)c3c(C)cc(C)cc3C)cc12	TEAD-YAP block 37.0
CCCc1oc2ccc(NS(=O)(=O)c3ccc(F)cc3)cc2c1C(=O)OCC	none
CN1CCC(Oc2ccc(C(=O)Nc3ccc4[nH]ncc4c3)cn2)CC1	TEAD-YAP block 88
CN1CCN(c2cc(-c3ccncc3)nc(-c3ccncc3)n2)CC1	TEAD-YAP block 38.3
COc1ccc(C)cc1S(=O)(=O)N1CCC(C(=O)Nc2ccc3c(c2)OCO3)CC1	none
COc1cc(CNc2ccc3c(c2)CCN3C(C)=O)cc(OC)c1OC	TEAD-YAP block 67.1
O=C(Cc1ccccc1)Nc1ccc(N2C(=O)c3ccc4c5c(ccc(c35)C2=O)CC4)cc1	TEAD-YAP block 43
Cc1cc(C)c2oc(-c3ccc(N)cc3O)nc2c1	TEAD-YAP block 37
COc1ccc(C(=O)O/N=C(\N)c2ccc(OC)c(OC)c2)c(OC)c1	none
C=CCNC(=S)NNC(=O)c1ccccc1O	TEAD-YAP block 89
CC(=O)C1=NN(c2ccccc2)C(c2ccccc2OCc2ccc(Cl)cc2)N1c1ccc(Cl)cc1 (stereo not given)	none
CC(C)(C)c1ccc(NC(=O)c2cnc3ccccn23)cc1	TEAD-YAP block 55
Nc1ccc(O)c2c1C(=O)c1c(cccc1[N+](=O)[O-])C2=O	MITF primary 88

Screens: PubChem, The Scripps Research Institute Molecular Screening Center
